Results taken from the supplement of paper PMC4466140.

B1: unnamed (peptide)
chain: PKRRAPPPVPKKPSS
B2: unnamed (peptide)
chain: SGVRLPAPPPPPRRG

Molecular target: CaNbp2
Experiment: SPOT peptide array binding signal intensity (averaged, normalized) (arbitrary units (background-subtracted, floor 0; scale differs between SH3 domains)); higher = stronger binding of the SH3 domain to the peptide
Outline: (§1)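 Binding signal is given in arbitrary units that differ between domains and is the normalized, background-subtracted spot intensity averaged across replicates. Each GST-SH3 fusion from one of four yeast species was made in E. coli BL21(DE3), purified on glutathione Sepharose and incubated at 10 μg/ml overnight at 4°C on cellulose-bound synthetic 15-mer peptides in which cysteines were replaced by serines. Detection used anti-GST antibody, an HRP anti-mouse secondary and luminol, followed by imaging and Genespotter quantification.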

Binder | SPOT peptide array binding signal intensity
B1 | 3070
B2 | 216

Molecular target: CaRvs167
Experiment: as above
Outline: as §1

Binder | SPOT peptide array binding signal intensity
B1 | 104
B2 | 1350

Molecular target: CaRvs167-3
Experiment: as above
Outline: as §1

Binder | SPOT peptide array binding signal intensity
B1 | 7.5
B2 | 10.2

Molecular target: CaSho1
Experiment: as above
Outline: as §1

Binder | SPOT peptide array binding signal intensity
B1 | 93
B2 | 34

Molecular target: CaSla1-D1-D2
Experiment: as above
Outline: as §1

Binder | SPOT peptide array binding signal intensity
B1 | 3270
B2 | 3580

Molecular target: CaSla1-D3
Experiment: as above
Outline: as §1

Binder | SPOT peptide array binding signal intensity
B1 | 1040
B2 | 77.2

Molecular target: ScAbp1
Experiment: as above
Outline: as §1

Binder | SPOT peptide array binding signal intensity
B1 | 3020
B2 | 452

Molecular target: ScBbc1
Experiment: as above
Outline: as §1

Binder | SPOT peptide array binding signal intensity
B1 | 651
B2 | 267

Molecular target: ScBem1-D1
Experiment: as above
Outline: as §1

Binder | SPOT peptide array binding signal intensity
B1 | 40
B2 | ≤ 0

Molecular target: ScBzz1-D1
Experiment: as above
Outline: as §1

Binder | SPOT peptide array binding signal intensity
B1 | 2560
B2 | 257

Molecular target: ScBzz1-D2
Experiment: as above
Outline: as §1

Binder | SPOT peptide array binding signal intensity
B1 | 83.5
B2 | 36

Molecular target: ScCyk3
Experiment: as above
Outline: as §1

Binder | SPOT peptide array binding signal intensity
B1 | 6
B2 | 6.5

Molecular target: ScFus1
Experiment: as above
Outline: as §1

Binder | SPOT peptide array binding signal intensity
B1 | 14
B2 | 3.5

Molecular target: ScHof1
Experiment: as above
Outline: as §1

Binder | SPOT peptide array binding signal intensity
B1 | ≤ 0
B2 | 482

Molecular target: ScHse1
Experiment: as above
Outline: as §1

Binder | SPOT peptide array binding signal intensity
B1 | 326
B2 | 169

Molecular target: ScLsb1
Experiment: as above
Outline: as §1

Binder | SPOT peptide array binding signal intensity
B1 | 488
B2 | 438

Molecular target: ScLsb2
Experiment: as above
Outline: as §1

Binder | SPOT peptide array binding signal intensity
B1 | 800
B2 | 438

Molecular target: ScLsb3
Experiment: as above
Outline: as §1

Binder | SPOT peptide array binding signal intensity
B1 | 4240
B2 | 2990

Molecular target: ScLsb4
Experiment: as above
Outline: as §1

Binder | SPOT peptide array binding signal intensity
B1 | 78.5
B2 | 2100

Molecular target: ScMyo3
Experiment: as above
Outline: as §1

Binder | SPOT peptide array binding signal intensity
B1 | 865
B2 | 1670

Molecular target: ScMyo5
Experiment: as above
Outline: as §1

Binder | SPOT peptide array binding signal intensity
B1 | 436
B2 | 864

Molecular target: ScNbp2
Experiment: as above
Outline: as §1

Binder | SPOT peptide array binding signal intensity
B1 | 5110
B2 | 622

Molecular target: ScPex13
Experiment: as above
Outline: as §1

Binder | SPOT peptide array binding signal intensity
B1 | 560
B2 | 1050

Molecular target: ScRvs167
Experiment: as above
Outline: as §1

Binder | SPOT peptide array binding signal intensity
B1 | 1250
B2 | 3210

Molecular target: ScSho1
Experiment: as above
Outline: as §1

Binder | SPOT peptide array binding signal intensity
B1 | 1580
B2 | 1100

Molecular target: ScSla1-D1-D2
Experiment: as above
Outline: as §1

Binder | SPOT peptide array binding signal intensity
B1 | 3720
B2 | 2820

Molecular target: ScSla1-D3
Experiment: as above
Outline: as §1

Binder | SPOT peptide array binding signal intensity
B1 | 1510
B2 | 9

Molecular target: SpAbp1-D1
Experiment: as above
Outline: as §1

Binder | SPOT peptide array binding signal intensity
B1 | 1910
B2 | 2280

Molecular target: SpBbc1
Experiment: as above
Outline: as §1

Binder | SPOT peptide array binding signal intensity
B1 | 144
B2 | 19.2

Molecular target: SpBzz1-D1
Experiment: as above
Outline: as §1

Binder | SPOT peptide array binding signal intensity
B1 | 2040
B2 | 3360

Molecular target: SpBzz1-D2
Experiment: as above
Outline: as §1

Binder | SPOT peptide array binding signal intensity
B1 | 863
B2 | 1490

Molecular target: SpCyk3
Experiment: as above
Outline: as §1

Binder | SPOT peptide array binding signal intensity
B1 | 2.5
B2 | 17

Molecular target: SpHof1
Experiment: as above
Outline: as §1

Binder | SPOT peptide array binding signal intensity
B1 | 165
B2 | 248

Molecular target: SpHof1-2
Experiment: as above
Outline: as §1

Binder | SPOT peptide array binding signal intensity
B1 | 21
B2 | 231

Molecular target: SpHof1-3
Experiment: as above
Outline: as §1

Binder | SPOT peptide array binding signal intensity
B1 | 290
B2 | 1500

Molecular target: SpHse1
Experiment: as above
Outline: as §1

Binder | SPOT peptide array binding signal intensity
B1 | 143
B2 | 67.5

Molecular target: SpLsb1
Experiment: as above
Outline: as §1

Binder | SPOT peptide array binding signal intensity
B1 | 1820
B2 | 870

Molecular target: SpLsb4
Experiment: as above
Outline: as §1

Binder | SPOT peptide array binding signal intensity
B1 | 1020
B2 | 6010

Molecular target: SpMyo1
Experiment: as above
Outline: as §1

Binder | SPOT peptide array binding signal intensity
B1 | 584
B2 | 502

Molecular target: SpNbp2
Experiment: as above
Outline: as §1

Binder | SPOT peptide array binding signal intensity
B1 | 38.5
B2 | 26

Molecular target: SpPex13
Experiment: as above
Outline: as §1

Binder | SPOT peptide array binding signal intensity
B1 | 11
B2 | 35

Molecular target: SpRvs167
Experiment: as above
Outline: as §1

Binder | SPOT peptide array binding signal intensity
B1 | 803
B2 | 2550

Molecular target: SpSla1-D1-D2
Experiment: as above
Outline: as §1

Binder | SPOT peptide array binding signal intensity
B1 | 1990
B2 | 993

Molecular target: SpSla1-D3
Experiment: as above
Outline: as §1

Binder | SPOT peptide array binding signal intensity
B1 | ≤ 0
B2 | 0.5

Molecular target: AgAbp1
Experiment: as above
Outline: as §1

Binder | SPOT peptide array binding signal intensity
B2 | 606

Molecular target: AgBbc1
Experiment: as above
Outline: as §1

Binder | SPOT peptide array binding signal intensity
B2 | 1230

Molecular target: AgBem1-D1
Experiment: as above
Outline: as §1

Binder | SPOT peptide array binding signal intensity
B2 | 36

Molecular target: AgBzz1-D1
Experiment: as above
Outline: as §1

Binder | SPOT peptide array binding signal intensity
B2 | 404

Molecular target: AgBzz1-D2
Experiment: as above
Outline: as §1

Binder | SPOT peptide array binding signal intensity
B2 | 140

Molecular target: AgCyk3
Experiment: as above
Outline: as §1

Binder | SPOT peptide array binding signal intensity
B2 | 2

Molecular target: AgFus1
Experiment: as above
Outline: as §1

Binder | SPOT peptide array binding signal intensity
B2 | 21

Molecular target: AgHof1
Experiment: as above
Outline: as §1

Binder | SPOT peptide array binding signal intensity
B2 | 472

Molecular target: AgHse1
Experiment: as above
Outline: as §1

Binder | SPOT peptide array binding signal intensity
B2 | 24.5

Molecular target: AgLsb1
Experiment: as above
Outline: as §1

Binder | SPOT peptide array binding signal intensity
B2 | 699

Molecular target: AgLsb4
Experiment: as above
Outline: as §1

Binder | SPOT peptide array binding signal intensity
B2 | 1040

Molecular target: AgMyo5
Experiment: as above
Outline: as §1

Binder | SPOT peptide array binding signal intensity
B2 | 579

Molecular target: AgNbp2
Experiment: as above
Outline: as §1

Binder | SPOT peptide array binding signal intensity
B2 | 1250

Molecular target: AgRvs167
Experiment: as above
Outline: as §1

Binder | SPOT peptide array binding signal intensity
B2 | 1310

Molecular target: AgSho1
Experiment: as above
Outline: as §1

Binder | SPOT peptide array binding signal intensity
B2 | 36

Molecular target: AgSla1-D1-D2
Experiment: as above
Outline: as §1

Binder | SPOT peptide array binding signal intensity
B2 | 38

Molecular target: AgSla1-D3
Experiment: as above
Outline: as §1

Binder | SPOT peptide array binding signal intensity
B2 | 61

Molecular target: CaAbp1-D1
Experiment: as above
Outline: as §1

Binder | SPOT peptide array binding signal intensity
B2 | 1510

Molecular target: CaAbp1-D2
Experiment: as above
Outline: as §1

Binder | SPOT peptide array binding signal intensity
B2 | 1030

Molecular target: CaBbc1
Experiment: as above
Outline: as §1

Binder | SPOT peptide array binding signal intensity
B2 | 1050

Molecular target: CaBem1-D1
Experiment: as above
Outline: as §1

Binder | SPOT peptide array binding signal intensity
B2 | 544

Molecular target: CaBzz1-D1
Experiment: as above
Outline: as §1

Binder | SPOT peptide array binding signal intensity
B2 | 3080

Molecular target: CaBzz1-D2
Experiment: as above
Outline: as §1

Binder | SPOT peptide array binding signal intensity
B2 | 1360

Molecular target: CaCyk3
Experiment: as above
Outline: as §1

Binder | SPOT peptide array binding signal intensity
B2 | 44

Molecular target: CaFus1
Experiment: as above
Outline: as §1

Binder | SPOT peptide array binding signal intensity
B2 | 74

Molecular target: CaHof1
Experiment: as above
Outline: as §1

Binder | SPOT peptide array binding signal intensity
B2 | 114

Molecular target: CaHse1
Experiment: as above
Outline: as §1

Binder | SPOT peptide array binding signal intensity
B2 | 20

Molecular target: CaLsb1
Experiment: as above
Outline: as §1

Binder | SPOT peptide array binding signal intensity
B2 | 0.5

Molecular target: CaLsb4
Experiment: as above
Outline: as §1

Binder | SPOT peptide array binding signal intensity
B2 | 1890

Molecular target: CaMyo5
Experiment: as above
Outline: as §1

Binder | SPOT peptide array binding signal intensity
B2 | 42
